From PubChem BioAssay
WT yeast gro inh: growth inhibition of WT yeast, mitochondrial fusion screen; AID 1362; inhibition, % at 10 µM; mitochondrial fusion phenotypic screen, WT strain; 190,000 tested, 2.1% active; in the data active = inhibition above about 58%; tested in S. cerevisiae
Calpain2 inh: calpain II (pig) inhibition; purified calpain II, fluorogenic peptide substrate, 30 min; inhibition, % at 16 µM; 220,000 tested, 0.37% active;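 active = inhibition above about 50%, limit read from the data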
Cl transport mod: modulators of human KCC2 chloride dependent transport. KCC2 cells, thallium flux FluoZin-2 fluorescence. 190,000 tested, 2.2% active. B-score of Tl+ flux slope (higher = more flux/activation; lower = inhibition) at 10 µM. AID 1456. Q9H2X9;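 active = thallium flux slope and its plate-corrected score both differing from the plate sample mean at a set confidence after two filtering rounds, in either direction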;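 also: slope of fluorescence scaled to starting intensity during 10 to 20 s after thallium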
Lmaj promast: inhibitors of Leishmania major promastigote growth; Leishmania major promastigotes, resazurin fluorescence viability; inhibition, % at 10 µM; 200,000 tested, 9% active; AID 1063; in the data active = inhibition above about 50%;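 also: promastigotes grown with compound for 44 hours at 28 °C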
ROMK primary: human ROMK K+ channel modulation, primary screen | P48048 | Tet-inducible ROMK, thallium flux fluorescence; actives lie on both sides | B-score at 10 µM | 130,000 tested, 2% active;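 active = signal ratio slope over the read window, or its plate-corrected B-score, at least 3 SD from the plate mean, either direction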;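 also: B-score of the F/F0 ratio slope over 7 to 12 s after thallium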
L major 1uM: inhibitors of Leishmania major promastigote growth, repeat at 1 uM | shares compounds with Lmaj promast | L. major promastigote growth, resazurin fluorescence, 48 h | inhibition, % at 1 µM | 1,100 tested, 13% active;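 active = inhibition above about 50% in both repeat tests, limit read from the data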
Hits are given with their value; i = inactive; ? = inconclusive; nt = no result shown. This is a sample that favours compounds with a hit; in the whole collection about 12% have one here.

SMILES	WT yeast gro inh	Calpain2 inh	Cl transport mod	Lmaj promast	ROMK primary	L major 1uM
CN1CCN(/N=C/c2ccc(-c3ccccc3)cc2)CC1	i	i	i	98	i	i
CCCCCOc1ccc(NC(=O)C(=O)NCC2CCCN2CC)cc1 (configuration not stated)	i	i	i	i	i	nt
CCOC(=O)C1=C(O)/C(=C\c2cc(C)n(-c3ccc(F)cc3)c2C)N=C1C	i	i	i	i	i	nt
O=C(O)CCC(NC(=O)C(Cc1ccc2c(c1)OCO2)NC(=O)c1ccccc1)C(=O)O (configuration not stated)	i	i	nt	i	nt	nt
COc1cccc(CNC(=O)Cc2ccc(Br)cc2)c1	i	i	i	i	nt	nt
Cc1ccc(C)c(S(=O)(=O)NCCOC(=O)Nc2sc(=S)n(C)c2C)c1	i	i	nt	87.8	i	i
COc1ccc(C)cc1NC(=O)CNC(C)C(=O)Nc1cc(Cl)ccc1Cl (configuration not stated)	i	i	i	i	i	nt
N#CN=C1CCCCCN1CC(N)=O	i	i	i	i	i	nt
O=C(N/N=C/c1ccc[nH]1)c1ccc2c(c1)OCO2	i	i	i	i	i	nt
COc1ccc(N/N=C(\C#N)C(N)=O)cc1	i	i	i	i	nt	nt
COc1ccc(NC(=O)COC(=O)c2ccc(S(=O)(=O)N(C)c3ccccc3OC)cc2)c(OC)c1	i	i	nt	99	i	i
CCCCCCCCCCCCCCCC[n+]1ccc(C(N)=O)cc1	99	72	i	100	i	i
FC(F)(F)c1nnc(-c2ccccc2)nc1Sc1ccccc1	i	i	nt	52	nt	i
N#CC1=C(N)OC2=C(C(=O)CCC2)C1c1ccccc1 (configuration not stated)	i	i	i	i	nt	nt
CN(c1ccc(O)cc1)c1nc(-c2ccccc2)cs1	i	i	i	89	i	i
CC(CCc1ccc(O)cc1)N(C)CCc1ccccc1 (configuration not stated)	i	i	nt	94.1	i	i
CN(C)c1ccc(NC(=S)NC(=O)/C=C/c2ccco2)cc1	i	i	i	i	i	nt
Cc1ccc(NC(=O)O/N=C2\CCCCC2c2ccc([N+](=O)[O-])cc2[N+](=O)[O-])cc1 (configuration not stated)	i	i	i	99.2	nt	i
CC(C)c1ccc(N)c(S(=O)(=O)O)c1	nt	i	i	nt	i	nt
COc1ccc(O[C@H]2C=C[C@@H](c3ccccc3)O[C@@H]2CO/N=C(\C)CCN2CCCCc3nc(C)c(C)cc32)cc1	60.1	i	i	84.0	i	i
N#Cc1cc(Oc2ccc3ccccc3c2)c(-n2nnc3ccccc32)cc1C#N	i	i	i	52	i	96
Cc1c(Cl)cccc1N/C(SCC(=O)N1CCCCCC1)=C(/C#N)c1nc2ccccc2s1	i	i	i	100	i	i
Oc1cccc(C(O)CNCc2ccc(-c3ccccc3)cc2)c1 (configuration not stated)	i	i	i	91	i	i
N/C(=N\OS(=O)(=O)c1ccc(Br)cc1)c1ccncc1	i	i	i	i	nt	nt
O=[N+]([O-])c1cc(Cl)cc(C2=NCCN2)c1	i	i	i	51.6	nt	i
SMILES	WT yeast gro inh	Calpain2 inh	Cl transport mod	Lmaj promast	ROMK primary	L major 1uM
CC1=NN(/C(=N\c2nnc(C)s2)Nc2ccc(C(C)(C)C)cc2)[C@H](c2ccc(C)cc2)S1	80	i	i	64	nt	i
O=C(Cn1cc([N+](=O)[O-])cn1)N1CCc2ccccc2C1	i	i	i	i	i	nt
Cc1ccc(-n2cccc2C(=S)N=P(N(C)C)(N(C)C)N(C)C)cc1	65	i	i	57	nt	i
CCNC(=O)OCCC12CC3CC(CC(C3)C1)C2	i	i	i	86	i	i
Cc1cc(C)c2cc(C=O)c(Cl)nc2c1	i	i	i	57.7	nt	i
CCOC(=O)c1cc(-c2ccc(N)cc2)sc1N	i	i	i	60	nt	i
N#CC(c1ccc(F)cc1)c1ccc(C(=O)c2ccccc2)cc1 (configuration not stated)	i	i	i	i	i	nt
C/C(=N\Nc1cc(C)nc(-c2ccccc2O)n1)c1ccccc1O	nt	i	i	nt	nt	nt
Cc1ccc(/C=C\c2nccc3c2[nH]c2ccccc23)cc1	i	i	i	68	i	i
N#CCCn1c(O)c(N=NC(=O)CNC(=O)c2cccs2)c2ccccc21	nt	i	nt	nt	nt	nt
c1cncc(C2Nc3ccccc3-c3nc4ccccc4n32)c1 (configuration not stated)	i	i	nt	86	i	?
CCOC(=O)CSc1nc(-c2ccccn2)ncc1OC	i	i	nt	i	i	nt
CCn1cc([N+](=O)[O-])c(C(=O)N2N=C(c3ccc(OC)cc3OC)CC2c2ccccc2O)n1 (configuration not stated)	i	i	i	60	i	i
O=C(CCCN1C(=O)/C(=C/c2ccccc2Cl)SC1=S)NNC(=O)c1ccncc1	nt	i	i	nt	nt	nt
CC(C)OC(=O)C1CC=CCC1C(=O)Nc1ccc(Cl)cc1 (configuration not stated)	i	i	i	i	nt	nt
CCOC(=O)C(=O)NNc1ccc(Cl)cc1	i	i	i	i	i	nt
CCCc1cc(=O)oc2c3c(c4c(c12)OC(C)(C)C=C4)OC(C)C(C)C3O (configuration not stated)	nt	i	i	nt	nt	nt
O=C(Cn1cnc([N+](=O)[O-])c1)Nc1cc(Oc2ccc(Cl)cc2Cl)cc([N+](=O)[O-])c1	i	i	i	100	i	62
CCOC(=O)c1ccc(Nc2nnc(C)c3ccccc23)cc1	nt	i	i	nt	nt	nt
O=C(CSc1nc2ccccc2c(=O)n1-c1ccccc1)NC(=O)CN1CCCC1=O	i	i	i	i	i	nt
CC1=CC(C)C2(CO)COC(c3cccnc3)C1C2C (configuration not stated)	i	i	i	80	i	i
Cc1noc(C)c1S(=O)(=O)NCCCN1CCN(Cc2ccccc2)CC1	i	i	i	92	i	i
CCOc1ccc(C(CC(=O)O)NC(=O)COc2ccccc2OC)cc1OC (configuration not stated)	i	i	i	i	i	nt
CN(C)C=Nc1ccccc1C1C=NNC1=O (configuration not stated)	nt	i	i	nt	i	nt
CCOc1ccc(S(=O)(=O)NC(C)(C)C)cc1-c1nc2c(C(C)(C)C)nn(C)c2c(=O)[nH]1	i	i	i	71	i	i
SMILES	WT yeast gro inh	Calpain2 inh	Cl transport mod	Lmaj promast	ROMK primary	L major 1uM
O=C(O)CCC(=O)NCC(=O)c1ccc(F)cc1	nt	i	i	nt	nt	nt
COc1cc(C(=O)NCc2ccc3c(c2)OCO3)ccc1OCc1c(C)noc1C	i	i	i	i	nt	nt
CCOC(=O)C1=NN(c2ccccc2)C2(S1)SC(C(C)=O)=C(C)N2c1ccccc1 (configuration not stated)	71.5	i	nt	61.4	nt	i
CC1=NN(c2ccc(C)cc2)C(=O)/C1=C\c1ccc(Br)s1	i	i	i	99.2	i	i
Cn1c2ccccc2n2c(=O)c(Cl)c(-c3ccccc3)c(C#N)c12	i	i	i	61.6	i	i
CCCCn1c(SCC(=O)Nc2nnc(CC)s2)nc2ccccc2c1=O	i	i	i	i	i	nt
CN(C)CCCN(C(=O)C1COc2ccccc2O1)c1nc2ccc(F)cc2s1 (configuration not stated)	i	i	i	i	i	nt
Cc1ccc(C(=O)Nc2cccc([N+](=O)[O-])c2)cc1S(=O)(=O)Nc1cccc(C(=O)O)c1	i	i	i	i	i	nt
N#Cc1ccccc1CSc1nc2ccsc2c(=O)n1Cc1ccccn1	i	i	i	i	i	nt
CC(=O)Nc1cccc(Oc2cc(C#N)c(C#N)cc2N2CCCCCC2)c1	i	i	i	61	nt	i
O=C(N/N=C\C=C\c1ccc2c(c1)OCO2)c1cccnc1	i	i	i	i	nt	nt
